Reference: PubChem BioAssay AID2665 (Vanderbilt High Throughput Screening Facility, 2010)
Calls of active or inactive are those of the source. No rule for the calls is given here.

target: Muscarinic acetylcholine receptor M1 (Rattus norvegicus) (UniProt P08482); assay: potentiation of ACh response at hM5 and rM1 – CHO cells, calcium, ACh EC10, single 30 µM, SAR follow-up (AID 2665); settings: rat M1 potentiation, CHO calcium; at 30 µM; stronger effect = higher value;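 also: 100% = response to a maximal acetylcholine concentration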

Structure (SMILES)	% ACh max response
COc1ccccc1-c1ccc(CN2C(=O)C(=O)c3ccccc32)cc1	47.6%
O=C1C(=O)N(Cc2ccccc2F)c2c(Cl)ccc(Cl)c21	12.4%
O=C1C(=O)N(Cc2ccccc2Cl)c2c(F)cccc21	18.5%
O=C1C(=O)N(Cc2ccc(OC(F)(F)F)cc2)c2c(Cl)cccc21	43.6%
O=C1C(=O)N(Cc2ccccc2F)c2c(F)cccc21	42.7%
CCCOc1ccc(-c2ccc(CN3C(=O)C(=O)c4ccccc43)cc2)cc1	24.2%
O=C1C(=O)N(Cc2ccc(Br)cc2)c2c(F)cccc21	62.7%
Cc1cccc2c1N(Cc1ccc(F)cc1F)C(=O)C2=O	32.6%
O=C1C(=O)N(Cc2ccccc2C(F)(F)F)c2c(Cl)ccc(Cl)c21	21.1%
O=C1C(=O)N(Cc2ccccc2F)c2ccc(Cl)cc21	23%
O=C1C(=O)N(Cc2ccc(OC(F)(F)F)cc2)c2c(F)cccc21	51.8%
O=C1C(=O)N(Cc2ccc(-c3ccc(Cl)nc3)cc2)c2ccccc21	37.1%
COc1ccc(CN2C(=O)C(=O)c3c(Cl)ccc(Cl)c32)cc1	18.6%
O=C1C(=O)N(Cc2ccc(Br)cc2)c2c(Cl)ccc(Cl)c21	12.1%
O=C1C(=O)N(Cc2ccc(-c3ccc(F)nc3)cc2)c2ccccc21	41%
COc1ccc(CN2C(=O)C(=O)c3cc(F)ccc32)cc1	41.1%
O=C1C(=O)N(Cc2ccc(OC(F)(F)F)cc2)c2ccccc21	54.7%
O=C1C(=O)N(Cc2c(F)cccc2F)c2c(Cl)ccc(Cl)c21	16.4%
O=C1C(=O)N(Cc2ccccc2Cl)c2ccc(Cl)cc21	21.3%

Structure (SMILES)	% ACh max response
O=C1C(=O)N(Cc2ccc(F)cc2F)c2c(F)cccc21	64.4%
Cc1ccccc1CN1C(=O)C(=O)c2cc(F)ccc21	37.7%
O=C1C(=O)N(Cc2c(F)cccc2F)c2ccc(F)cc21	27.6%
COc1cccc(CN2C(=O)C(=O)c3cccc(Cl)c32)c1	46.9%
COc1cccc(CN2C(=O)C(=O)c3ccccc32)c1	19.4%
O=C1C(=O)N(Cc2ccccc2F)c2ccc(OC(F)(F)F)cc21	11.3%
Cc1cccc2c1N(Cc1c(F)cccc1F)C(=O)C2=O	17.3%
COc1ccc(CN2C(=O)C(=O)c3cccc(F)c32)cc1	54.6%
O=C1C(=O)N(Cc2ccc(Br)cc2F)c2ccc(F)cc21	70.5%
Cc1ccccc1CN1C(=O)C(=O)c2cc(Cl)ccc21	27.6%
O=C1C(=O)N(Cc2ccc(Br)cc2)c2c(Cl)cccc21	29.9%
O=C1C(=O)N(CCc2ccc(Br)cc2)c2ccccc21	52.4%
O=C1C(=O)N(Cc2ccc(OC(F)(F)F)cc2)c2ccc(F)cc21	59.8%
COc1cccc(CN2C(=O)C(=O)c3cc(F)ccc32)c1	32.3%
COc1cccc(CN2C(=O)C(=O)c3cc(OC(F)(F)F)ccc32)c1	28.6%
COc1ccc(CCN2C(=O)C(=O)c3ccccc32)cc1	38.6%
O=C1C(=O)N(Cc2ccc(Br)cc2F)c2ccccc21	49.2%
O=C1C(=O)N(Cc2c(F)cccc2F)c2ccc(OC(F)(F)F)cc21	13.6%

target: Muscarinic acetylcholine receptor M5 (Homo sapiens) (UniProt P08912); assay: as above; settings: CHO hM5 calcium flux, ACh EC10 potentiation; at 30 µM; stronger effect = higher value
Sequence (P08912 whole entry, looked up): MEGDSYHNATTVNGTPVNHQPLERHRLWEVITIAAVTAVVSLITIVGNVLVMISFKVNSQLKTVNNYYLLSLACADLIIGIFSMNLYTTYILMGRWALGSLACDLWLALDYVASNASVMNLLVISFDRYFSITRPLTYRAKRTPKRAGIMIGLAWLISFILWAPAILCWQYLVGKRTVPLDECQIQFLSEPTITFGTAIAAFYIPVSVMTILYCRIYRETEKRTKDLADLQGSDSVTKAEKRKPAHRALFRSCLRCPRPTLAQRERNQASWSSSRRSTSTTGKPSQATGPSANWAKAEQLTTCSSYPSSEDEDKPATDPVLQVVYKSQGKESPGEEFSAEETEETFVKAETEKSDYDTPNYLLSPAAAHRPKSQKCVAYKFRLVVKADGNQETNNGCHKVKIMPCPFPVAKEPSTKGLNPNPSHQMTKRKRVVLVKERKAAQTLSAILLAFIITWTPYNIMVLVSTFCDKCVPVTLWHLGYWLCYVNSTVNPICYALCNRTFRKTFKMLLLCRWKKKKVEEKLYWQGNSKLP

Structure (SMILES)	% ACh max response
COc1ccccc1-c1ccc(CN2C(=O)C(=O)c3ccccc32)cc1	58.1% (active)
O=C1C(=O)N(Cc2ccccc2F)c2c(Cl)ccc(Cl)c21	14.7% (inactive)
O=C1C(=O)N(Cc2ccccc2Cl)c2c(F)cccc21	20.3% (inactive)
O=C1C(=O)N(Cc2ccc(OC(F)(F)F)cc2)c2c(Cl)cccc21	72.3% (active)
O=C1C(=O)N(Cc2ccccc2F)c2c(F)cccc21	42.4% (active)
CCCOc1ccc(-c2ccc(CN3C(=O)C(=O)c4ccccc43)cc2)cc1	48.6% (active)
O=C1C(=O)N(Cc2ccc(Br)cc2)c2c(F)cccc21	51.7% (active)
Cc1cccc2c1N(Cc1ccc(F)cc1F)C(=O)C2=O	33.8% (inactive)
O=C1C(=O)N(Cc2ccccc2C(F)(F)F)c2c(Cl)ccc(Cl)c21	16% (inactive)
O=C1C(=O)N(Cc2ccccc2F)c2ccc(Cl)cc21	36.3% (inactive)
O=C1C(=O)N(Cc2ccc(OC(F)(F)F)cc2)c2c(F)cccc21	57.7% (active)
O=C1C(=O)N(Cc2ccc(-c3ccc(Cl)nc3)cc2)c2ccccc21	47.8% (active)
COc1ccc(CN2C(=O)C(=O)c3c(Cl)ccc(Cl)c32)cc1	11.7% (inactive)
O=C1C(=O)N(Cc2ccc(Br)cc2)c2c(Cl)ccc(Cl)c21	20.7% (inactive)
O=C1C(=O)N(Cc2ccc(-c3ccc(F)nc3)cc2)c2ccccc21	46% (active)
COc1ccc(CN2C(=O)C(=O)c3cc(F)ccc32)cc1	38.3% (active)
O=C1C(=O)N(Cc2ccc(OC(F)(F)F)cc2)c2ccccc21	60.5% (active)
O=C1C(=O)N(Cc2c(F)cccc2F)c2c(Cl)ccc(Cl)c21	12.2% (inactive)
O=C1C(=O)N(Cc2ccccc2Cl)c2ccc(Cl)cc21	44.4% (active)

Structure (SMILES)	% ACh max response
O=C1C(=O)N(Cc2ccc(F)cc2F)c2c(F)cccc21	68.9% (active)
Cc1ccccc1CN1C(=O)C(=O)c2cc(F)ccc21	40.8% (active)
O=C1C(=O)N(Cc2c(F)cccc2F)c2ccc(F)cc21	31.1% (inactive)
COc1cccc(CN2C(=O)C(=O)c3cccc(Cl)c32)c1	38.7% (active)
COc1cccc(CN2C(=O)C(=O)c3ccccc32)c1	28% (inactive)
O=C1C(=O)N(Cc2ccccc2F)c2ccc(OC(F)(F)F)cc21	51.8% (active)
Cc1cccc2c1N(Cc1c(F)cccc1F)C(=O)C2=O	14.4% (inactive)
COc1ccc(CN2C(=O)C(=O)c3cccc(F)c32)cc1	44.4% (active)
O=C1C(=O)N(Cc2ccc(Br)cc2F)c2ccc(F)cc21	64% (active)
Cc1ccccc1CN1C(=O)C(=O)c2cc(Cl)ccc21	47.3% (active)
O=C1C(=O)N(Cc2ccc(Br)cc2)c2c(Cl)cccc21	44.3% (active)
O=C1C(=O)N(CCc2ccc(Br)cc2)c2ccccc21	65% (active)
O=C1C(=O)N(Cc2ccc(OC(F)(F)F)cc2)c2ccc(F)cc21	58.4% (active)
COc1cccc(CN2C(=O)C(=O)c3cc(F)ccc32)c1	41.6% (active)
COc1cccc(CN2C(=O)C(=O)c3cc(OC(F)(F)F)ccc32)c1	70.1% (active)
COc1ccc(CCN2C(=O)C(=O)c3ccccc32)cc1	51.7% (active)
O=C1C(=O)N(Cc2ccc(Br)cc2F)c2ccccc21	48.5% (active)
O=C1C(=O)N(Cc2c(F)cccc2F)c2ccc(OC(F)(F)F)cc21	29.8% (inactive)
